Data on 22 sequences can be found in the supplement of paper PMC6555819.

The assay relates to RXRa DBDmut IVT, anti-RXR (DBD mutation: RXRa K156A/R161A, NR concentration 90 nM). The assay is described as follows: PBM binding z-score (relative to random genomic background probes); higher = stronger binding; sequences stand for … in GC…GCGATTGACAGCGTAGAATGAAGG
The gist of the method: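 Antibodies against each partner of ligand-free nuclear receptor dimers (one per run) detected binding on custom Agilent 4×180K protein-binding microarrays after 1 h incubation. The double-stranded probes had 34-nt variable regions carrying direct-repeat seeds, single-nucleotide variants, half-site ablations and random human genomic background sequences. Binding z-scores, from regression-normalized fluorescence, use the random background probes as reference.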
For TATGCTAGGTCAACGATGGTCAGCTAATCTGCTA, the PBM binding z-score worked out at 0.79.

On to AGATGTAGGTTACATCCGGGTCATTCAGGCTATG, for which the PBM binding z-score is 0.74.

The sequence TCTATTAGTTGATTAGGACAACCGAAACAGCGGA returned a PBM binding z-score of 1.39.

For the sequence CTCTAAAGGTCGGTTGAGGTGAGTATACGGATAA, the PBM binding z-score is 1.52.

In turn, CTGACTGGGGCAAAGGTTACCATACTCAGTACGA came in with a PBM binding z-score of 0.587.

For CCTAGCAGGCCAGAGTCACTCAAGCATTTCGCTT, the PBM binding z-score is -0.204.

As for GATACAGGGTCAGCTAGCGGCCAGAGTATGGAAA, the PBM binding z-score was 1.31.

The sequence CCTTACGGGTCACGAGGTTATTGCACGACGAGCG registered a PBM binding z-score of 1.83.

In turn, TCGAGTAGGTTAGTCGGGGCATTGAGCCAACATA displayed a PBM binding z-score of 0.159.

CCGACTGGGGCAAAGGTTCCCATACTCAGTACGA: the PBM binding z-score was -0.0939.

TGTCTAAGTTCAAAGGTAACGTAAGTATCCACAC returned a PBM binding z-score of 4.28.

GCATATCGGTAATACAAGGTGAAAGTCCGATTGT had a PBM binding z-score of 0.112.

Sequence TCTATTAGTTGAAGGGCAACCGTCGAGTCCGTTT yielded a PBM binding z-score of 1.63.

Regarding CCGACTGGGGCAAAGGTTACCGTACTCAGTACGA, the PBM binding z-score was -0.356.

In the case of CCGACTGGAGCAAAGGTTACCATACTCAGTACGA, the PBM binding z-score was 0.545.

ATCTCTAGGTAAGCCTCAGTTCAGTGAAGAACGC had a PBM binding z-score of 0.247.

GCCTACGGGTCAAAGGTTATAGCATGAATAGAAT came in with a PBM binding z-score of 1.55.

As for AGAATGAGGTTATACGTAGATCAGGGAAGAAAGT, the PBM binding z-score came to 1.35.

ACTCGGAGGACAAAAGTCAGAGCTACGCCAGTGA came in with a PBM binding z-score of 0.783.

Take AGTCAAAGTTCGGGACGAGGTAACGTAAAGCACG: the PBM binding z-score stood at 0.847.

The sequence CGAACTAGGTCATCCAGGACAGTGCATACATTGA had a PBM binding z-score of 2.45.

Regarding AGATCGAGGGCAATGAGTTGATAGCACGGGTGGC, the PBM binding z-score is 1.73.
